The record followed here is PubChem BioAssay AID1117361 (Southern Research Institute, 2015).

A word on the inhibition: it is how much of the control response was suppressed.

Hit rate of the full screen: of about 3,600 compounds, about 900 (25%) were called active. Not all results are given here. Measured potencies and affinities stand elsewhere. Values without a mark were called inactive. The rule behind the calls is not given here.

The target in the test is Protein Tat (Human immunodeficiency virus type 1 group M subtype B (isolate HXB2)) (UniProt P04608). Put plainly: HIV-1 Tat–TAR interaction blockers – biochemical, fluorescence polarization, FAM-labeled TAR RNA, counter-screen for Vif-APOBEC3G degradation inhibitor project, dose response (AID 1117361). The settings on record: Tat-TAR RNA binding; series mostly up to 100 µM; inhibition: at the top concentration. Background: Fluorescence polarisation rises when a labelled molecule tumbles more slowly, as on binding a larger partner.
`C=CCOc1c(Br)cc(CNn2nnnc2N)cc1OCC`: the “inhibition” value is 8.19%.

With `O=C(O)CN1C(=O)COc2cc(S(=O)(=O)N3CCCC3)ccc21`, the “inhibition” value is 8.78%. For the compound `O=C(c1cc(Cl)ccc1Cl)N1CCN(c2ccccn2)CC1`, the “inhibition” value is 2.7%. Turning to `Clc1ccc(-c2cnc(Oc3ccccc3)nc2)cc1`, the result was inactive. For `O=C(CNS(=O)(=O)c1ccc(Br)s1)N1CCCC1`, the “inhibition” value is 1.35%. On the same count and under the same terms, as for `CCCCCC(=O)Nc1nnn(CCC)n1`, the figure is 4.77%; as for `Cc1ccc(-n2nc(-c3ccc(N)cc3)cc2N)cc1`, 15%. For `Cc1ccc(S(=O)(=O)Nc2cc(NC(=O)CN3CCOCC3)ccc2Cl)cc1`, the result was inactive. Regarding `CCOCC(=O)Nc1ccc(C)c(Cl)c1`, the “inhibition” value was 8.19%.

In the case of `CCOC(=O)N1CCN(C(=O)c2cnn(-c3ccccc3)c2NC(=O)c2ccccc2F)CC1`, the call was inactive.

Consider `Cc1ccc(C=Nc2ccccc2C(N)=O)s1`, for which the compound was called inactive.

On to `O=C(Nc1ccc(F)cc1F)NC1CCN(S(=O)(=O)c2ccc(F)cc2)CC1`, for which the “inhibition” value was 4.12%. In the case of `Cc1nc(-c2noc(-c3ccccc3Cl)n2)c(C(F)(F)F)o1`, the result was inactive. For `O=C(Cn1cncn1)N/N=C/c1ccccc1Cl`, the “inhibition” value is 0.82%.

For `CCOc1cccc(-c2cc(=O)[nH][nH]2)c1`, the call was inactive.

For the compound `Cc1csc(NC(=O)C(NS(=O)(=O)c2ccc(Br)s2)c2ccccc2)n1` (stereo unspecified), the “inhibition” value was 0.68%.

For `CCOC(=O)c1c(C)[nH]c(C(=O)OCC(=O)Nc2sc(C(=O)N(C)C)c(C)c2C(=O)OCC)c1C`, the “inhibition” value was 12.4%. In the case of `CC(=O)c1c(C)[nH]c(C(=O)OCC(=O)C(C)(C)C)c1C`, the call was inactive.

With `CCCOc1ccc2oc(=O)c3c(c2c1)CCCN3C(=O)CN1CCc2ccccc2C1`, the “inhibition” value is 4.77%. Consider `COC1=CC(=O)C(C2CC(=O)c3c(O)cc(O)cc3O2)=CC1=O` (stereo unspecified), for which the “inhibition” value is 3.01%.

`COc1cc(Cl)c(C)cc1NC(=O)COc1cc(C)nc(C(C)C)n1`: the “inhibition” value is 1.35%. In the case of `O=C(CCC(=O)N1CCN(S(=O)(=O)c2ccccc2)CC1)NC1CCCc2ccccc21` (stereo unspecified), the “inhibition” value was 1.36%. With `CCOc1ccc(-c2nc(CN3CCCCC3CCn3cccn3)c(C)o2)cc1` (stereo unspecified), the outcome was inactive. As to `N#CCSc1nc2sc3c(c2c(=O)n1C1CCCCC1)CCCC3`, the outcome was inactive. Turning to `CN(C)[C@H]1N(C(=O)c2ccc(Br)cc2)N=C2c3ccccc3S(=O)(=O)N21`, the “inhibition” value is 4.73%. Regarding `COc1cc(C2NC(=O)NC(C)=C2C(=O)OCC2CCCO2)ccc1O` (stereo unspecified), the “inhibition” value was 8.19%.

As for `COc1ccc(NC(=S)N(CCCN2CCCC2)Cc2ccco2)cc1`, the result was inactive. Consider `CCCCCC(=O)N1C[C@@H](n2cc(C3CC3)nn2)[C@H](O)C[C@@H]1c1ccc(C)cc1`, for which the “inhibition” value was 9.02%.

As for `O=C(O)CCN1CCOCC1`, the “inhibition” value is 0.68%. The same measure, in the same setting: as for `COc1cccc(OC)c1C(=O)NC(C)C12CC3CC(CC(C3)C1)C2` (stereo unspecified), the figure is 8.87%. As for `Brc1ccc(-c2nnc(-c3cccc(Br)c3)o2)cc1`, the outcome was inactive. `O=C1OC(c2ccc(Br)cc2)=N/C1=C\N1CCCCC1`: the “inhibition” value was 2.7%. Same read-out and setting: as for `CCn1c(SC(C)C)nnc1-c1cc(-c2ccccc2)sc1N`, the figure is 9.07%. As to `COCCNC(=O)Cn1ncc2ccsc2c1=O`, the “inhibition” value was 2.03%.

For `Cc1ccc(OCCC(=O)OCC(=O)c2ccc3c(c2)NC(=O)CO3)cc1`, the outcome was inactive. In the case of `CCC(C)[C@@H](C(=O)Nc1ccc2c(c1)OCO2)N1Cc2ccccc2C1=O` (stereo partly specified), the “inhibition” value is 2.7%. The same measure, in the same setting: as for `Cc1ccc(S(=O)(=O)CCC(=O)Nc2ccc3c(c2)OCO3)cc1`, the figure is 6.76%. With `CCc1ccc(NC(=O)COC(=O)CCc2nc3cc(S(=O)(=O)N(CC)CC)ccc3n2C)cc1`, the outcome was inactive. Consider `Cc1ccc(S(=O)(=O)NCCC(=O)N2CCN(C/C=C/c3ccccc3)CC2)cc1`, for which the compound was classed as inactive. On to `O=C(CSc1nc2ccccc2c(=O)n1NC(=O)c1ccccc1)c1ccccc1`, for which the “inhibition” value is 1.36%. For `CCCc1cc(=O)[nH]c(SCC(=O)c2c(C)[nH]c3ccccc23)n1`, the outcome was inactive.

`COc1ccc(CC(NC(C)=O)C(=O)NC2CCN(S(=O)(=O)c3cccc4ccccc34)CC2)cc1OC` (stereo unspecified): the “inhibition” value was 3.38%. With `COc1c(F)c(F)c(C(=O)Nc2ccc3oc(-c4ccncc4)nc3c2)c(F)c1F`, the “inhibition” value is 7.43%. For `CCOC(=O)C1=C(C)NC2=C(C(=O)CC(C)(C)C2)C1c1ccsc1` (stereo unspecified), the call was inactive. Consider `CCN(CC)c1ccc(C2NC(=O)NC(C)=C2C(=O)Nc2ccccc2)cc1` (stereo unspecified), for which the “inhibition” value is 15.7%. On the same count and under the same terms, as for `CCOC(=O)c1c(O)c2ccccc2n(-c2ccccc2)c1=O`, the figure is 11.5%.

In the case of `CCn1c(=O)c(C(=O)NCc2ccccn2)c(O)c2ccccc21`, the “inhibition” value was 0.68%. With `O=C(CSc1nccn1Cc1ccccc1)Nc1nccs1`, the “inhibition” value is 14.2%. Regarding `CC(C)(C)OC(=O)NC(CCNC=C1C(=O)OC(C)(C)OC1=O)C(=O)O` (stereo unspecified), the compound was called inactive. Still for that read-out and setting: as for `O=C(Cc1ccc2c(c1)OCCO2)N1CCN(S(=O)(=O)c2cccs2)CC1`, the entry is “inactive”; as for `CC(=O)Nc1nnc(C)s1`, “inactive”.

For the compound `COc1ccc(-c2nnc(-c3ccc(N)cc3)o2)cc1`, the “inhibition” value was 4.34%. Take `COc1ccc(CNc2nc3ccccc3n2C)c(O)c1`: the compound was called inactive.

Take `O=C(NCCc1ccncc1)Nc1ccccc1Cl`: the outcome was inactive. For the compound `O=C(CCCNS(=O)(=O)c1cccc2nsnc12)NCc1ccccc1`, the “inhibition” value is 2.73%.

Take `Cc1onc(-c2ccccc2)c1C(=O)NCc1cccs1`: the “inhibition” value was 5.46%.
